# According to PubChem BioAssay AID1347417 (National Center for Advancing Translational Sciences (NCATS), 2020):
# The campaign covered roughly 120,000 compounds. About 5,300 (4.4%) were called active. A call without a number means that no potency is given here. Roughly 22% stayed inconclusive and do not appear here. Calls come from the whole dose curve; as a rule, active = well fitted inhibition curve with a large enough effect; inconclusive = small, poorly fitted or top-dose-only effect; inactive = no such curve, though single readings can be large or run the other way. The full list was thinned out, with actives kept by preference.
# Test: qHTS Primary assay for Inhibitors of Plasmodium falciparum Dd2 growth in vitro; note: nearly all actives have a fitted effect of over 65% in size
# Details: P. falciparum Dd2 growth, SYBR Green, 72 h; series mostly up to 28.9 µM
# Method in brief: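 Readout: SYBR Green fluorescence, 485 nm excitation, 535 nm emission, after ~16 h lysis at 37C. Before that, Dd2-infected red cells (2.5% hematocrit) grew 72 h with compound, 29 uM top final concentration.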
# Potency is the fitted concentration of half-maximal effect.
SMILES,outcome,Potency
O=C(CSc1oc(-c2ccc(F)cc2)nc1S(=O)(=O)c1ccc(Br)cc1)NC1CCCCC1,–,inactive
Cc1ccc(-c2nnc(C3CN(C(=O)c4cc(C)cc(C)c4)CC34CCOCC4)o2)cc1 (stereo not drawn),–,inactive
OC[C@@H]1CN(Cc2cccnc2)C[C@H]1c1ccncc1,–,inactive
Cc1noc(-c2ccco2)c1C(=O)NC(C)c1ccccc1 (stereo not drawn),–,inactive
COc1ccccc1N1CCN(CCCNC(=O)c2cnn(-c3ccccc3Cl)c2C2CCN(C(=O)OC(C)(C)C)CC2)CC1,–,1.41 µM (active)
COc1ccc(Cl)cc1NC(=O)c1sc2nc3c(cc2c1N)CN(C)CC3,–,inactive
COc1ccc(OCc2nc(C)c(CCO)c(=O)n2CC(=O)Nc2ccccc2C)cc1,–,inactive
Cc1cc(CN(C)C(=O)c2cc(COc3ccc(F)cc3F)on2)on1,–,inactive
Cc1ccc(NC(=O)Cn2cccc2-c2nc(-c3ccc4c(c3)OCO4)no2)cc1Cl,–,inactive
COC(=O)c1ccc(NC(=O)CCc2c(C)nc3c(c(C)nn3-c3ccc(C)cc3)c2C)cc1,–,6.31 µM (active)
CC(C)CN1CCN(C2CCOC3(CCN(S(=O)(=O)c4cccs4)CC3)C2)CC1 (stereo not drawn),–,inactive
CC(C)(C)OC(=O)N1CCC(c2c(C(=O)N3CCN(c4cccc(Cl)c4)CC3)cnn2-c2cccc(Cl)c2)CC1,–,7.08 µM (active)
Cc1noc2c(-c3cccc(CO)c3)cc(-c3ccccc3)nc12,–,inactive
CC(C)C(=O)N1CCC(OC2CCN(Cc3ccccc3)CC2)CC1,–,inactive
COc1ccc(N2CCN(C(=O)c3cn(C)c4ccc(S(=O)(=O)N5CCOCC5)cc4c3=O)CC2)cc1,–,inactive
O=C1NCc2ccccc2CC12CCCN(Cc1ccc(F)cc1O)C2 (stereo not drawn),–,4.47 µM (active)
O=C1NC(=NC2CCCCC2)C2(CCCN(S(=O)(=O)c3cccs3)C2)N1c1cc(F)cc(F)c1 (stereo not drawn),–,inactive
O=C(CCc1conc1-c1ccccc1F)NCc1cccc(C(F)(F)F)c1,–,inactive
Cc1noc(CC2CCOC3(CCN(C(=O)c4ccc(C#N)cc4)CC3)C2)n1 (stereo not drawn),–,inactive
COc1ccc(CNC(=O)Cn2cccc2-c2nc(-c3ccc(F)cc3)no2)cc1,–,inactive
COC[C@@H]1CN(C(=O)c2cc(C)oc2C)C[C@H]1c1nc(C2CC2)no1,–,inactive

SMILES,outcome,Potency
COc1ccccc1CNC(=O)c1cc2c(s1)CCN(C(=O)c1ccccc1)C2,–,inactive
O=Cc1cccc(-c2cc(F)cc(F)c2)c1,–,inactive
CC(=O)N1CCCN(Cc2nnc(C(=O)N3CCC[C@@H]3C(c3ccccc3)c3ccccc3)n2-c2ccccc2)CC1,–,inactive
Cc1ccccc1NC(=O)c1cc2c([nH]c1=O)CC(C)(C)CC2=O,–,inactive
CCCC1c2nccn2CCCN1C(=O)c1ccc(OC)nc1 (stereo not drawn),–,inactive
O=C(Cc1ccc(OC(F)(F)F)cc1)N1CC2CC(C1)[C@H]1CCCC(=O)N1C2 (stereo partly drawn),–,inactive
CC(C)(C)CC(=O)N1CC[C@@H](CC(=O)O)[C@@H](CCN2CCN(c3ccc(F)cc3)CC2)C1,–,inactive
O=c1[nH]c(N2CCOCC2)nc2c1CCN(Cc1cccc(F)c1)CC2,inactive [at 5.79 µM],–
CCn1ncc(N2CCC(NC(=O)c3ccccc3OC)CC2)cc1=O,–,inactive
O=C(Nc1ccc([C@@H](O)[C@H]2COCC(=O)N2CCCc2ccccc2)cc1)C1CC1,–,inactive
CCN1c2cc(C(=O)NCc3cccc(F)c3)ccc2C(=O)N2CCCCCC21 (stereo not drawn),–,3.55 µM (active)
CN(C)c1ccc(NC(=O)Cn2nc3n(c2=O)CCCCC3)cc1,–,inactive
Cc1cc(OC2CN([S+](=O)([O-])c3cccs3)C2)ccc1F,–,inactive
Cc1ccc(CN2CCC3OCCN(Cc4ccccc4)C(=O)C3C2)o1 (stereo not drawn),–,inactive
COc1ccc(-c2c(C)c3ccc(O)c(CN4CCCC4)c3oc2=O)cc1OC,–,inactive
COc1ccccc1-c1cnc(NC(=O)c2ccc(Cl)cc2)c2c1CCO2,–,inactive
NC(=O)[C@H](CCC(=O)O)NC(=O)[C@@]1(O)C[C@@H](O)[C@H](O)[C@@H](NS(=O)(=O)c2cccc(C(F)(F)F)c2)C1,–,inactive
Cc1cc(C)cc(NC(=O)Cn2nc3n(c2=O)CCCC3)c1,–,inactive
CN(C)C[C@@H]1CN(C)C[C@H]1NC(=O)c1cc2ccccc2[nH]1,–,inactive
Cc1ccc(-c2nc(C(=O)N3CCN(c4ccccn4)CC3)no2)cc1,–,inactive
CC(C)NC(=O)Cc1ccc(N(Cc2cccc(F)c2)C(=O)c2ccco2)cc1,–,inactive

SMILES,outcome,Potency
O=C(NC1CCCCC1)N1C[C@@H]2C[C@H](C1)c1c(NS(=O)(=O)c3ccccc3)ccc(=O)n1C2,–,inactive
CCc1nc2ccc(C(=O)N3CCN(c4cc(Cl)ccc4C)CC3)cc2nc1CC,–,11.2 µM (active)
O=C(CCc1ccccc1)Nc1ccc([C@@H](O)[C@H]2COCC(=O)N2Cc2ccccc2F)cc1,–,11.2 µM (active)
CN1CC(=O)N(c2ccccc2F)Cc2c(NCCc3ccc(F)cc3)ncnc21,–,inactive
CCOC(=O)C1(Cc2ccc(F)cc2F)CCCN(Cc2cccc(OC)c2O)C1 (stereo not drawn),–,3.16 µM (active)
CC1=C[C@@H](CNC(C)C)[C@H](C(C)C)C[C@H]1Cc1nnc(-c2ccncc2)o1,–,inactive
Cc1cccc(-c2cccc(CN)c2)c1,–,11.2 µM (active)
Cc1nn2c(c1-c1ccccc1-c1ccccc1)N(C(=O)CN1CCOCC1)CCC2,–,inactive
CCOCCOC1CCN(C(=O)Cc2cccc(OC)c2)CC1,–,inactive
CN(C)C(=O)c1nc(-c2ccc(Cl)cc2Cl)c2cnccn12,–,10 µM (active)
COc1ccc(Nc2nc(-c3cccc(OC)c3OC)no2)cc1,–,inactive
Cc1ccc(CN2CCc3nc(C)nc(-c4ccc(O)cc4)c3C2)cc1,–,inactive
COc1ccc(NC(=O)CSc2nccn2C2CCCC2)cc1OC,–,inactive
Cc1ccc(S(=O)(=O)NC2(C(F)(F)F)NC(=O)N(CCc3ccccc3)C2=O)cc1 (stereo not drawn),–,inactive
CC1CCN(C(=O)C[C@@H]2c3nc(NC(=O)c4ccnc(Cl)c4)sc3C[C@@H]3[C@](C)(CO)[C@H](O)CC[C@]32C)CC1,–,6.31 µM (active)
CC(=O)c1ccc(NC(=O)c2nc3nc(C)cc(C(F)F)n3n2)cc1,–,inactive
CN(CC(=O)N1CCCC(Cc2nncn2-c2ccccc2)C1)S(=O)(=O)c1cccs1 (stereo not drawn),–,inactive
COc1ccccc1Nc1cnc2ccc(-c3ccc(OC)c(OC)c3)nn12,–,1.12 µM (active)
CC(C)(C)OC(=O)N1CCC(c2c(C(=O)NCCc3ccsc3)cnn2-c2ccc(F)cc2F)CC1,–,8.91 µM (active)
COc1ccccc1C(=O)N1CCC(c2n[nH]c(=O)n2-c2ccc(C)cc2)CC1,–,inactive
COc1cc(C)ccc1OCCSc1nc2ccc(NC(=O)c3ccc(C)cc3)cc2s1,–,inactive
